# Data: PubChem BioAssay (NCI)
# The panel holds about 83,000 compounds, 20% with a hit somewhere; the sample as a whole holds those more often.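 Negative percent growth values reflect cell death: -40 means 40% of the cells present at the start died, and -100 means all died.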 A number with no mark means an inactive call. Active and inactive are the calls of the source. The calls were made as follows: active = growth percent below 10; inactive = the rest.
# Columns and labels:
# Test in all cases: NCI-60 one-dose screen, 48 h (100 = growth as untreated, 0 = no growth, -100 = all killed)
# Conditions in all cases: 10 µM unless noted
# HCT-15 colon = system: HCT-15 colon
# HT29 colon = system: HT29 colon
# SNB-75 CNS = system: SNB-75 CNS
# SNB-19 CNS = system: SNB-19 CNS
# U251 CNS = system: U251 CNS
# PC-3 prostate = system: PC-3 prostate
# SK-MEL-5 melanoma = system: SK-MEL-5 melanoma
# UACC-62 melanoma = system: UACC-62 melanoma
# LOX IMVI melanoma = system: LOX IMVI melanoma
# SK-MEL-28 melanoma = system: SK-MEL-28 melanoma
# SK-MEL-2 melanoma = system: SK-MEL-2 melanoma
# EKVX NSCLC = system: EKVX NSCLC
# UO-31 renal = system: UO-31 renal
# TK-10 renal = system: TK-10 renal
# ACHN renal = system: ACHN renal
# CAKI-1 renal = system: CAKI-1 renal
# A498 renal = system: A498 renal
# CCRF-CEM leukemia = system: CCRF-CEM leukemia
# MOLT-4 leukemia = system: MOLT-4 leukemia
# SN12C renal = system: SN12C renal
Structure (SMILES),growth (HCT-15 colon),growth (HT29 colon),growth (SNB-75 CNS),growth (SNB-19 CNS),growth (U251 CNS),growth (PC-3 prostate),growth (SK-MEL-5 melanoma),growth (UACC-62 melanoma),growth (LOX IMVI melanoma),growth (SK-MEL-28 melanoma),growth (SK-MEL-2 melanoma),growth (EKVX NSCLC),growth (UO-31 renal),growth (TK-10 renal),growth (ACHN renal),growth (CAKI-1 renal),growth (A498 renal),growth (CCRF-CEM leukemia),growth (MOLT-4 leukemia),growth (SN12C renal)
N#Cc1c(NC(=O)c2cccc(C(F)(F)F)c2)sc2c1CCC(=O)C2,-39.4% (active),2.24% (active),-50.5% (active),12.3%,0.284% (active),-42% (active),-95.6% (active),-51.1% (active),-12.7% (active),-42.5% (active),-0.134% (active),14.7%,-100% (active),-5.21% (active),-93.8% (active),-85.3% (active),94.6%,6.89% (active),3.86% (active),
CN1CCC(=C2c3ccccc3C=Cc3ccccc32)CC1,73.7%,61.9%,47.8%,91.7%,59.8%,64.9%,68.6%,82.5%,72.1%,85.9%,105%,91.9%,67%,,84.4%,95.5%,99.2%,53.1%,72.6%,79.1%
C=C(C)[C@@H]1CC[C@@]2(C(=O)O)CC[C@]3(C)C(CCC4[C@@]5(C)CCC(OS(=O)(=O)c6ccccc6)C(C)(C)C5CC[C@]43C)C12 (stereo partly drawn),39.7%,58.4%,86.1%,83.6%,41.5%,44.4%,35.6%,47.5%,53.8%,86%,70.3%,25.4%,48.5%,,49.7%,-15.5% (active),84.2%,62.4%,51.7%,62.2%
COc1cc2ccccc2cc1C(=O)NC(=S)Nc1ccc(-c2nc3ccccc3[nH]2)cc1,78.5%,72.7%,54.4%,86.6%,75.2%,90.6%,42.5%,93%,60.5%,90.1%,105%,89.9%,89.8%,,99.2%,90.7%,,79.2%,91.1%,83.4%
CC(c1ccc(-n2cccn2)cc1)c1cnc(N2CCc3ccc(C(N)=O)cc3C2)s1 (stereo not drawn),69.3%,81.3%,76.1%,85.4%,78.3%,59.1%,18.8%,57.3%,66.4%,81.8%,51.7%,54.3%,51.8%,68.6%,,,81%,33.4%,8.64% (active),86.9%
CCOC(=O)C1C(=O)C=C(c2cnccn2)CC1c1ccc(OC)c(OC)c1 (stereo not drawn),98.9%,93.1%,105%,102%,99.5%,70.4%,103%,101%,100%,102%,86.4%,101%,87.4%,87.8%,,,,82.2%,73.2%,100%
CCCCn1c(=O)[nH]c(N)c(C(c2ccc(F)cc2)c2c(N)[nH]c(=O)n(CCCC)c2=O)c1=O,95.7%,66.4%,62.2%,74%,65.3%,53.9%,36.7%,55.6%,58.9%,74.7%,58.6%,69.3%,103%,68.3%,92.7%,100%,90.1%,58%,29.8%,
CCCCOC(=O)c1ccc(NC(=O)C(C)N2CCOCC2)cc1 (stereo not drawn),108%,79.5%,107%,99.5%,93.2%,72.7%,104%,95.1%,101%,112%,90.6%,109%,88.3%,97.2%,,,99.5%,72.4%,94.9%,104%
C=CCN1C(=O)[C@]2(SC1=S)[C@H](c1cccc(Cl)c1)CN(C)[C@]21C(=O)NC2C=CC(Cl)=C[C@H]21 (stereo partly drawn),27%,27.9%,44.4%,59.9%,67.8%,7.5% (active),42%,36.1%,13.3%,64.1%,44.2%,38.4%,-41.2% (active),,,,76.8%,4.67% (active),-17.7% (active),-53.6% (active)
COc1ccc(-c2cn(-c3cccc(C(=O)/C=C/c4cc(OC)c(OC)c(OC)c4)c3)c(=O)[nH]2)cc1,3.15% (active),-67.1% (active),49.6%,34.2%,-51.8% (active),20.6%,-54% (active),-42.8% (active),-68% (active),-33.9% (active),-21.5% (active),6.73% (active),-33.9% (active),,-49.9% (active),-12.1% (active),62.8%,6.11% (active),3.77% (active),9.79% (active)
CSc1ccc(Cl)c(C(=O)Nc2sccc2C(N)=O)c1,98.8%,118%,105%,80.6%,94.3%,83.8%,95%,81.1%,100%,102%,92.7%,108%,80.6%,,102%,112%,94.2%,94.1%,125%,93.6%
COc1cc2nc(Nc3ccc(F)cc3)nc(N)c2cc1OC,94.7%,81%,103%,92.6%,94%,84.1%,90.5%,94%,101%,105%,91%,106%,76.1%,,101%,102%,,81.4%,65.3%,92%
C=CCOc1cccc(/C=C2\SC(=Nc3ccc(O)cc3)NC2=O)c1,10.1%,11.7%,-18.6% (active),30.9%,13.1%,13.9%,-39% (active),34.7%,8.94% (active),69.7%,40.6%,28.8%,20.7%,,24.3%,24.4%,,4.85% (active),13.4%,14.9%
NS(=O)(=O)Oc1ccc(-c2sc3cc(O)ccc3c2C(=O)c2ccc(OCCN3CCCCC3)cc2)cc1,36.2%,0.722% (active),39.6%,78.2%,21.9%,69.9%,46.2%,-47.2% (active),34.4%,23.6%,84%,72.3%,43.6%,,60.9%,49.3%,,25.9%,11%,69.1%
CCC(O)(C(c1ccccc1)c1ccccn1)C(c1ccccc1)c1ccccn1 (stereo not drawn),103%,102%,99.4%,108%,107%,97.4%,106%,113%,98%,107%,97.5%,97.7%,84.3%,,95.2%,90.3%,96.7%,114%,87%,110%
CCOC(=O)c1c(C)nc2c(c1N)/C(=C/c1cc(OC)c(OC)c(OC)c1)C(=O)N2c1ccc(OC)cc1,31.3%,26.2%,73.9%,47.9%,43.6%,50.1%,69.5%,67.3%,14.6%,70.2%,67.1%,93.2%,55.7%,77.4%,,,,8.45% (active),17.6%,36.2%
CC(C)OC(=O)OCOP(=O)(OCOC(=O)OC(C)C)C1CCCN(O)C1=O (stereo not drawn),33.4%,5.87% (active),57.6%,21.5%,15.2%,60.5%,30.9%,23.6%,39%,15.2%,28.5%,47.8%,9.98% (active),2.39% (active),26.9%,25.1%,1.16% (active),10%,22.5%,
CC(C)CCC[C@@H](C)[C@H]1CCC2C3=CCn4c(=O)ccc(=O)n4C3CC[C@@]21C (stereo partly drawn),-44.6% (active),-63.7% (active),-100% (active),-96.8% (active),-96.9% (active),-85.5% (active),-100% (active),-97.5% (active),-89.5% (active),-93% (active),-57.4% (active),-82.2% (active),-88.5% (active),-83.1% (active),-95.1% (active),-91.6% (active),-94.8% (active),-2.44% (active),-23.6% (active),
CCCCN(CCCC)CCCn1c(=O)c2sc3ncccc3c2n2nnc(-c3ccccc3)c12,99.8%,74.4%,86.1%,101%,95.3%,91.3%,107%,90.8%,110%,98.4%,107%,-3.24% (active),48.1%,118%,97%,-87.9% (active),117%,90.8%,94.5%,
Cc1nc(Nc2ccc(NC(=S)Nc3ccccc3)cc2)nc2nc(Nc3ccc(S(=O)(=O)O)cc3)[nH]c(=O)c12,127%,145%,128%,96.2%,110%,99.5%,117%,105%,109%,125%,104%,,78.9%,125%,128%,82.5%,158%,84.5%,89.7%,109%
O=C(CC12CC3CC(CC(C3)C1)C2)NCCOCCOCCNC(=O)c1cc2c(o1)C(=O)c1ccccc1C2=O,-80.2% (active),3.08% (active),-99% (active),-16.3% (active),-87.8% (active),4.8% (active),-97.5% (active),-94.9% (active),-95.1% (active),-73.5% (active),-42% (active),-66.4% (active),-60.1% (active),-27.1% (active),-74% (active),-65.8% (active),,12.6%,-4.92% (active),
CCCCCCCC/C=C/CCCCCCCC1=NCC[N+]1(CCO)CCO,80.6%,13%,63.2%,73.7%,36.1%,31.9%,77.9%,69.4%,52%,96.3%,102%,76.4%,65.4%,41.2%,82.2%,52.5%,73.4%,31.4%,41.7%,
Nc1ccc(S(=O)(=O)Nc2ccsc2-c2nc(-c3ccccc3)no2)cc1,34.1%,11.8%,54.8%,69.3%,41.7%,53.1%,65.9%,50.7%,68%,71.2%,32.3%,,71.3%,66.1%,87.8%,53.8%,61.2%,53.2%,36.5%,84.8%
COc1ccc(OC)c(Nc2nc3nonc3nc2Nc2cccc(Br)c2)c1,13.1%,3.47% (active),3.07% (active),14.6%,3.05% (active),1.15% (active),-47.8% (active),18.7%,4.56% (active),30.2%,-17.4% (active),,3.39% (active),7.4% (active),-22.5% (active),0.162% (active),-39.9% (active),12.4%,3.8% (active),12.4%
